{
  "source": "paper PMC4336329",
  "about": "(PLoS ONE, 2015)",
  "note": "About 2,200 (0.71%) of roughly 310,000 compounds showed an effect of 50% or more. The effect is printed as a negative number. The list comes from a sample in which strong results are over-represented; it also holds similar structures and randomly drawn compounds.",
  "data": [
    {"molecular_target": "human ether-à-go-go-related gene (hERG) potassium channel (human, UniProt Q12809)", "sequence (Q12809 whole entry, looked up)": "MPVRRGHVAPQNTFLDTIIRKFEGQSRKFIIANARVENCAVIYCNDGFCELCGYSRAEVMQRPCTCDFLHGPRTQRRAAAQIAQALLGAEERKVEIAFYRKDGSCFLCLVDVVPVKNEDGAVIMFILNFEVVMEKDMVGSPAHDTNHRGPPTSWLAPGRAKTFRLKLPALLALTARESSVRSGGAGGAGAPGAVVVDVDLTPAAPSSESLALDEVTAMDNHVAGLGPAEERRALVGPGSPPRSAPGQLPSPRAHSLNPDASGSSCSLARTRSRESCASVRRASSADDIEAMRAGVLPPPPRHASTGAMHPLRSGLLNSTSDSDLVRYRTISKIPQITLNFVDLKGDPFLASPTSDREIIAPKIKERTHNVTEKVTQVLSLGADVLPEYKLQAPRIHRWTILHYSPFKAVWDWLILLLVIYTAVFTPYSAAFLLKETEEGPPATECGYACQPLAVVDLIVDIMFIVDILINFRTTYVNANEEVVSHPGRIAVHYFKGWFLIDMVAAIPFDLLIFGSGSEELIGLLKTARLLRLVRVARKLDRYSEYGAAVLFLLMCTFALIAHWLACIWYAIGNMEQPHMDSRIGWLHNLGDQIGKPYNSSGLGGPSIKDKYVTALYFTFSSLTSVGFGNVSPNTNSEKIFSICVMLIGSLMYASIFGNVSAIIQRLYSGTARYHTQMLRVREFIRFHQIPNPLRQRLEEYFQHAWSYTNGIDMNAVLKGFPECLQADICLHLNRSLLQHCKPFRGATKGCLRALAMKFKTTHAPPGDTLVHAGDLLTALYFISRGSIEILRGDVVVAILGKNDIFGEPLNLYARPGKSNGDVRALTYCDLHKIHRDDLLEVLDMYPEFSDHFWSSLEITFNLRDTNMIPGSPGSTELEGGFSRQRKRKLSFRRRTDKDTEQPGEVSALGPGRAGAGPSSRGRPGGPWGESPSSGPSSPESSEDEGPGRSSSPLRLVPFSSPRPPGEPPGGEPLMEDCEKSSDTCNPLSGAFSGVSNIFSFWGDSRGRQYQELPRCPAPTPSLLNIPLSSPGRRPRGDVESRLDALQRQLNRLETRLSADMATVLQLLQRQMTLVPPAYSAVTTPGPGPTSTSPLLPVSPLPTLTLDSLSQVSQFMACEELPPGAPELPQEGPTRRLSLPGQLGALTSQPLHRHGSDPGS", "test": "primary screen, population patch clamp on CHO cells stably expressing hERG; higher = less effect of the substance", "units": {"hERG current change (%, negative = inhibition) at 1uM": "%"}, "values": [
      {"smiles": "CCCN1CCC(=O)N([C@H](CO)Cc2ccccc2)CC1", "hERG current change (%, negative = inhibition) at 1uM": 6.98},
      {"smiles": "CCOc1ccccc1NC(=O)CSc1nnc(-c2ccco2)o1", "hERG current change (%, negative = inhibition) at 1uM": 8.2},
      {"smiles": "CCCCN(CCCC)c1nc(-c2ccncc2)nc2ccccc12", "hERG current change (%, negative = inhibition) at 1uM": 12},
      {"smiles": "COc1ccccc1/C=c1\\sc2nc(-c3ccco3)nn2c1=O", "hERG current change (%, negative = inhibition) at 1uM": 17.5},
      {"smiles": "CC(=O)N1CCN(c2ccc([N+](=O)[O-])cc2)CC1", "hERG current change (%, negative = inhibition) at 1uM": -26},
      {"smiles": "Brc1ccccc1OCCCCN1CCCCC1", "hERG current change (%, negative = inhibition) at 1uM": -1.28},
      {"smiles": "COc1ccc(N=C2SCCCN2C)cc1.I", "hERG current change (%, negative = inhibition) at 1uM": 15.8},
      {"smiles": "CCN(CC)S(=O)(=O)c1ccc(S(=O)(=O)N2CCN(CCC#N)CC2)cc1", "hERG current change (%, negative = inhibition) at 1uM": 8.96},
      {"smiles": "COCCn1c(SCC(=O)c2c(N)n(C3CC3)c(=O)[nH]c2=O)nnc1-c1ccc(Cl)cc1", "hERG current change (%, negative = inhibition) at 1uM": 13.5},
      {"smiles": "CCOC(=O)C1=C(Cn2cnc3ccccc32)NC(=O)NC1c1cc(C)ccc1C", "note": "(stereo not shown)", "hERG current change (%, negative = inhibition) at 1uM": 12.2},
      {"smiles": "O=C(N/N=C/c1ccsc1)c1ccccn1", "hERG current change (%, negative = inhibition) at 1uM": 16.7},
      {"smiles": "Cc1ccc([N+](=O)[O-])c2c1C(N1CC(C)OC(C)C1)C(C)(C)O2", "note": "(stereo not shown)", "hERG current change (%, negative = inhibition) at 1uM": 17.1},
      {"smiles": "N#Cc1cc2c(=O)n3ccccc3nc2n(Cc2cccnc2)c1=O", "hERG current change (%, negative = inhibition) at 1uM": 2.54},
      {"smiles": "c1ccc(-c2nc3nonc3c3nc4ccccc4n23)cc1", "hERG current change (%, negative = inhibition) at 1uM": -1.03},
      {"smiles": "CC(CC(=O)N1CCN(S(=O)(=O)c2ccc([N+](=O)[O-])cc2)CC1)c1ccccc1", "note": "(stereo not shown)", "hERG current change (%, negative = inhibition) at 1uM": -50.3},
      {"smiles": "CCOC(=O)C1CCN(CC(=O)c2ccc(O)c(C)c2O)CC1", "hERG current change (%, negative = inhibition) at 1uM": 12.3},
      {"smiles": "O=C(CN1CCN(C(=O)c2ccccc2)CC1)Nc1ncc(Br)cc1Br", "hERG current change (%, negative = inhibition) at 1uM": -84.9},
      {"smiles": "COC(=O)C1=C(c2cc3ccccc3s2)C[C@@H]2CC[C@H]1N2C(=O)NCCCOC(C)C", "hERG current change (%, negative = inhibition) at 1uM": 2.84},
      {"smiles": "CC1CCc2c(sc3c2C2=NS(=O)(=O)CCN2C=N3)C1", "note": "(stereo not shown)", "hERG current change (%, negative = inhibition) at 1uM": 15},
      {"smiles": "COc1ccc(Nc2nc(N3CCCC3)c3ccccc3n2)cc1.Cl", "hERG current change (%, negative = inhibition) at 1uM": -15},
      {"smiles": "C=CCN(c1ccccc1)S(=O)(=O)c1cccc(C(=O)NCC(c2ccccc2OC)N2CCCC2)c1", "note": "(stereo not shown)", "hERG current change (%, negative = inhibition) at 1uM": -12.9},
      {"smiles": "Cc1ccc(-n2nnnc2SCc2ccc(C(=O)O)cc2)cc1C", "hERG current change (%, negative = inhibition) at 1uM": -80.9},
      {"smiles": "OCC1(Cc2ccc(F)cc2)CCCN(CCc2ccccc2)C1", "note": "(stereo not shown)", "hERG current change (%, negative = inhibition) at 1uM": -0.0287},
      {"smiles": "CCOc1ccc2nc(C)cc(Nc3ccc(N4CCOCC4)cc3)c2c1.Cl", "hERG current change (%, negative = inhibition) at 1uM": -60.6},
      {"smiles": "CC(OC(=O)c1ccc2ncsc2c1)C(=O)Nc1ncc(Cl)cc1Cl", "note": "(stereo not shown)", "hERG current change (%, negative = inhibition) at 1uM": 8.58}
    ]}
  ]
}
